A selection: hits, their analogues and other compounds. The true share with any hit is near 5.4%.
Six1-Eya2 blk: Six1/Eya2 interaction inhibition; Q15475+O00167; AlphaScreen GST-Six1/His-Eya2 binding, biochemical; hits give low values; activity change, % (concentration not given with the values); 360,000 compounds, 0.56% hits; AID 651725; in the data active = activity change below about -65%; inconclusive = mostly about -30% to -63%
Target sequence (O00167 whole entry, looked up): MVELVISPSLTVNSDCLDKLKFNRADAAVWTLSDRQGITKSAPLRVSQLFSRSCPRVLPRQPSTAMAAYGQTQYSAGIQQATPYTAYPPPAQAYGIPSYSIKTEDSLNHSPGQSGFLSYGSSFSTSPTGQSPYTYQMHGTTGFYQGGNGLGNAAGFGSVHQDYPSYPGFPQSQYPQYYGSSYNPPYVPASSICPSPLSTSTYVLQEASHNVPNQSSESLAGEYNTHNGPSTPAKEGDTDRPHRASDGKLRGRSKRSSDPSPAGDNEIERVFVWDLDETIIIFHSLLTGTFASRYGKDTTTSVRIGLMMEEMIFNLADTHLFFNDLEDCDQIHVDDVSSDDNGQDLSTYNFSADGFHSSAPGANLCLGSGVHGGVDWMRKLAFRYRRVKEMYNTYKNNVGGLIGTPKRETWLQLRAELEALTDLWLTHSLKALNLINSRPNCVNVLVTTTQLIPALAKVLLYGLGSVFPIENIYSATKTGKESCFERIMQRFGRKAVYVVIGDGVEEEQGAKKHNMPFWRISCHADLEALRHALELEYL
Target sequence (Q15475 whole entry, looked up): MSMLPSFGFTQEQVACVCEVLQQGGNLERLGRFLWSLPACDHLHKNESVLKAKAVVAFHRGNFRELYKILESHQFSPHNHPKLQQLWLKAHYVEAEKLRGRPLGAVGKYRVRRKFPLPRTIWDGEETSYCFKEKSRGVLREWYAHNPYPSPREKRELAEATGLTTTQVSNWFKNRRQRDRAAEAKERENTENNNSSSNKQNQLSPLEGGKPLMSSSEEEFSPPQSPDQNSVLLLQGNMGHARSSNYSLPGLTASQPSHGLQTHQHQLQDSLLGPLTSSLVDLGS
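AlphaScreen luminescence read after one hour at 37 °C in darkness. Pin-transferred compounds met GST-Six1 and His-Eya2 protein (5X stock 250 nM/500 nM) plus glutathione donor and Ni-chelate acceptor beads (5X, 50 ug/mL).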
CtBP-E1A blk: blocks the CtBP interaction with E1A | AlphaScreen GST-E1A/His-CtBP binding, 1536-well; hits give low values | activity change, % (test concentration not listed) | 340,000 compounds, 0.49% hits | AID 651724; in the data active = activity change below about -65%; inconclusive = mostly about -30% to -63%
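Homogeneous bead-based format: GST-tagged E1A captured on glutathione donor beads, His-tagged CtBP on nickel acceptor beads; compounds precede bead addition by 2 h at 37 °C.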
Gal4-VP16 FLuc: Gal4-VP16 reporter inhibition counter-screen. Drosophila S2 Gal4-VP16 UAS-luciferase, luminescence, 20 h. Potency, µM (series often up to 53.6 µM), actives largely listed as inhibitors. 310,000 compounds, 3.5% hits;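 also: Gal4-VP16 expression switched on by copper sulfate through the metallothionein promoter; nearly all actives have a fitted effect of over 50% in size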
RORgamma inh: blocks mouse ROR gamma transcriptional activity; P51450; Drosophila S2 Gal4-RORgamma UAS-luciferase reporter, 20 h; Potency, µM (doses to about 53.6 µM), actives largely listed as inhibitors; 310,000 compounds, 5.4% hits; also: nearly all actives have a fitted effect of over 60% in size
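Luciferase reporter read in Schneider cells carrying Gal4-RORγ (mouse) and UAS-Photinus luciferase; cells given compound 1 h before 700 uM copper sulfate induction, then incubated 20 h at ambient temperature.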
p53 reactivator: re-activators of mutant p53. H1299 p53-A138V BP100-luciferase reporter, luminescence, 24 h. Potency, µM (doses to about 92.2 µM), actives largely listed as activators. 320,000 compounds, 0.063% hits; also: nearly all actives have a fitted effect of over 45% in size
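p53-null H1299 cells stably carrying temperature-sensitive p53-A138V and a BP100-luciferase reporter were pinned with compounds (4-point, 1:5 series) and held 24 hrs at 37 deg C. Luminescence was read 10 min after detection reagent.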
Numbers stand for hits; 0 = inactive; ? = inconclusive; - = no result given; [ ] = another dose, or the depositor's remark. Unless noted, calls follow the shape of the dose curve; as a rule, active = well fitted curve in the direction sought with a large enough effect; inconclusive = small, poorly fitted or top-dose-only effect, or another doubt; inactive = no such curve, though single readings can be large; an effect the other way counts as inactive or inconclusive.

SMILES | Six1-Eya2 blk | CtBP-E1A blk | Gal4-VP16 FLuc | RORgamma inh | p53 reactivator
O=C(CSc1ccc(Cl)cc1)Nc1nnc(-c2ccco2)o1 | ? | 0 | - | - | 0
COc1ccc(C(=O)N/C(=C\c2cn(S(=O)(=O)N(C)C)c3ccccc23)C(=O)N2CCOCC2)cc1 | 0 | 0 | 0 | 0 | 0
CCOc1ccc(-c2nnc(-c3ccccc3)o2)cc1 | 0 | 0 | ? | 10µM | ?
O=[N+]([O-])c1ccc(/C=N/n2cn[nH]c2=S)cc1 | 0 | 0 | ? | 13µM | 0
COC(=O)C1(C(=O)OC)C/C=C\C/C=C\c2ccccc2[C@@H]1C[N+](=O)[O-] | - | - | 0 | 0 | -
CC1CC(C)(C)NC(=S)N1CCC(=O)NCCc1ccc(Cl)cc1 (configuration not stated) | 0 | 0 | 7.9µM | 1.6µM | 0
ON/C=N/C(=S)Nc1ncc(C(F)(F)F)cc1Cl | 0 | ? | ? | 1.6µM | 0
CC(=O)Nc1ccc(NC(=S)NC(=O)/C=C/c2ccc(Cl)cc2)cc1 | 0 | 0 | 0[10 µM] | 0 | 0
Cc1ccn2c(-c3n[nH]c(=S)n3Cc3ccccc3)c(C)nc2c1 | 0 | 0 | 0 | 0 | 0
CCC(=O)NC(=S)Nc1ccc(NC(=O)COc2ccc(Cl)cc2Cl)cc1 | 0 | 0 | ? | 11µM | 0
CCC1(CC)Cc2ccccc2-c2nc(NN)[nH]c(=O)c21 | 0 | 0 | 16µM | 10µM | 0
Cc1ccc(C)c2[nH]c(=O)c(CCNC(=O)c3cc4ccccc4o3)cc12 | 0 | 0 | 12.6µM | 0 | 0
CCCCN(CCCC)Cc1ccc(C(=O)NN)o1 | 0 | - | 0 | 0 | 0
O=C(c1ccc2c(=O)n(Cc3ccc(Cl)cc3)c(=S)[nH]c2c1)N1CCOCC1 | 0 | 0 | 7.08µM | 3.98µM | 0
COc1cccc(NC(=S)NCc2ccccc2)c1 | 0 | - | 8.9µM | 10µM | 0
Cc1cc(-c2n[nH]c(=S)n2-c2ccccc2C)cs1 | 0 | 0 | 6.3µM | 2.8µM | 0
COCCNC(=S)N=Nc1c(O)[nH]c2ccc([N+](=O)[O-])cc12 | 0 | 0 | 0 | 0.56µM | 0
CC(=O)Nc1ccc(S(=O)(=O)NNC(=S)NCc2ccco2)cc1 | 0 | 0 | 0 | 11µM | 0
CNc1ncncc1-c1ccc(C(=O)N(C)C)cc1 | - | - | 0 | 0 | -
CCOC(=O)c1ccc(N=c2sc(C(=O)OC)cc(=O)n2CCCN2CCOCC2)cc1 | 0 | 0 | 0 | ? | 0
Cc1csc(NC(=O)Nc2cccc(Cl)c2)n1 | 0 | 0 | ? | 0 | 28µM
C/C(=N\NC(=O)c1ccc(O)cc1O)c1cccnc1 | 0 | 0 | ? | 5.6µM | ?
COc1cccc(/C=N/N(C)C2=NS(=O)(=O)c3ccccc32)c1O | 0 | 0 | 0 | 0 | 0
COc1cccc(CNC(=O)[C@@H]2CCCN2C(=O)[C@@H]2CCCN2S(=O)(=O)c2ccc(OC)c(C)c2)c1 | 0 | 0 | - | - | -
COc1ccc(C)cc1Nc1n[n+](-c2ccccc2)c(-c2c(Cl)cccc2Cl)s1 | ? | ? | 15.8µM | 7.08µM | 0
SMILES | Six1-Eya2 blk | CtBP-E1A blk | Gal4-VP16 FLuc | RORgamma inh | p53 reactivator
CCC1CCCCN1S(=O)(=O)c1ccc(NC(=O)CSc2ncccc2C(=O)O)cc1 (configuration not stated) | -83.5 | 0 | 0 | 0 | 0
c1ccc(CC2CCN(C3=Nc4cccc5cccc3c45)CC2)cc1 | ? | ? | 7.1µM | ? | 0
COc1ccc(CCN(Cc2cccs2)S(=O)(=O)c2ccc(C(=O)O)cc2)cc1OC | 0 | 0 | 0 | 0 | 0
O=C1OCCC1Sc1nnc(-c2ccc(O)cc2)o1 (configuration not stated) | 0 | 0 | 0 | 0 | 0
Cc1ccccc1Nc1c(F)c(F)c(F)c(F)c1C(=O)O | 0 | 0 | 0 | 0 | 0
CC(=O)/C(=N\Nc1cccc(Cl)c1)Sc1nnc(-c2ccccc2)n1-c1ccccc1 | 0 | 0 | 11µM | 10µM | 0
COc1cccc(/C=N/NC(=S)NC2CC3CCC2C3)c1OC (configuration not stated) | 0 | - | 2.82µM | 1.58µM | 0
O=C(CCc1ccccc1)NCC(=O)N/N=C/c1ccc2c(c1)OCO2 | 0 | - | 0 | 0 | 0
COc1ccc(Br)cc1/C=N/NC(=O)c1ccco1 | 0 | - | 0 | 0 | 0
COc1cc(NC(=S)NCCc2c[nH]c3ccccc23)c(OC)cc1Cl | ? | 0 | 3.55µM | 7.08µM | 0
CCC(C)N(NC(C)=O)c1nc(Cl)nc(NC(C)C)n1 (configuration not stated) | 0 | 0 | ? | 11µM | 0
Cc1ccc(Nc2nnc(SCC(=O)NCC3CCCO3)s2)cc1 (configuration not stated) | ? | 0 | - | - | 0
CCCCOc1ccc(-c2nnc(-c3ccncc3)o2)cc1 | 0 | 0 | 0 | 0 | ?
CCOC(=O)c1cccc(NC(=S)NC(=O)c2cccnc2)c1 | 0 | 0 | ? | 12.6µM | -
COc1ccc(NC(=O)COC(=O)C(NC(=O)c2ccc(C)cc2)C(C)C)cn1 (configuration not stated) | 0 | 0 | - | - | 0
COc1ccc(CCN(Cc2ccccn2)C(=S)Nc2cccc(SC)c2)cc1OC | 0 | 0 | 0[10 µM] | 10µM | 0
Cc1onc(-c2ccccc2Cl)c1C(=O)NCc1nnnn1-c1ccc(F)c(F)c1 | 0 | 0 | - | - | -
Cc1ccc(S(=O)(=O)N(C)CC(=O)Nc2nc3ccccc3s2)cc1 | 0 | 0 | 0 | ? | 0
C=CCc1cc(/C=N/NC(=O)CSc2nnc(CCCc3ccc(OC)cc3)o2)cc(OC)c1O | 0 | 0 | 0 | 0 | 0
CCOc1ccc(N/C=C/C(=O)c2ccc3ccccc3c2)c([N+](=O)[O-])c1 | 0 | 0 | 0 | 0 | 0
Cc1cccc2cc3c(nc12)SC(=NCC1CCCO1)N(Cc1ccco1)C3 (configuration not stated) | 0 | 0 | 3.2µM | 2.8µM | 0
COc1ccccc1-c1cc(C(F)(F)F)nc(N2CCCC2)n1 | 0 | 0 | 0 | 0 | 0
COc1ccc(S(=O)(=O)N2c3ccccc3OCC2C)cc1 (configuration not stated) | 0 | 0 | 0 | ? | 0
C[C@H](NC(c1cccc2nc(O)c(O)nc12)P(=O)(O)O)c1ccc(Br)cc1 (some centres not stated) | - | - | 0 | 0 | -
O=C(NCc1ccccn1)C(=O)Nc1nc(-c2ccccc2)cs1 | 0 | 0 | ? | 10µM | 0
SMILES | Six1-Eya2 blk | CtBP-E1A blk | Gal4-VP16 FLuc | RORgamma inh | p53 reactivator
Cn1cc(/C=N/NC(N)=S)c2ccccc21 | 0 | 0 | 22.4µM | ? | 0
Cc1ccc(NC(=O)Nc2ccc3c(c2)C(=O)OC3)cc1Cl | 0 | - | 0 | 0 | 0
COc1cccc(N2CCN(C(=O)CCCCCn3c(=S)[nH]c4cc5c(cc4c3=O)OCO5)CC2)c1 | 0 | 0 | 0 | 2.2µM | 0
COc1ccc(N2CCN(C3CCCN(S(=O)(=O)c4ccccc4)C3)CC2)cc1 (configuration not stated) | 0 | 0 | 0 | ? | 0
Cc1ccc(-n2c(-c3ccc(Br)cc3)n[nH]c2=S)c(C)c1 | 0 | 0 | - | - | -
CC(=O)Oc1ccc(Cn2cnc3cc4ccccc4cc32)cc1 | 0 | 0 | 0 | 0 | 0
Cc1cc(-n2c(C)cc(C(=O)CCl)c2C)no1 | 0 | 0 | ? | 6.3µM | 0
Clc1nccnc1N/N=C/c1ccc(Br)cc1 | 0 | 0 | ? | 4.5µM | -
